An excerpt weighted towards active compounds, which were near 19% of everything screened.
Pf growth 96h: Primary qHTS for delayed death inhibitors of the malarial parasite plastid, 96 hour incubation | P. falciparum luciferase reporter growth, 96 h | Potency, µM (top dose mostly 28.7 µM), usual class: inhibitors | 320,000 compounds, 6.9% hits | AID 504834, 2011
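Delayed-death screen, second-generation endpoint: infected erythrocytes, 2% hematocrit, 0.05% parasitemia final; 96 hours at 37 C, 5% CO2; luciferase detection reagent; luminescence decrease equals reduced growth.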
Shiga toxin inh: A qHTS for Small Molecule Inhibitors of Shiga Toxin; inhibition, % at 38.7 µM; 290,000 compounds, 9.2% hits; Vero cells, Shiga toxin protein synthesis inhibition reporter; in the data active means inhibition mostly above about 28%, no sharp cut-off; inactive means mostly below about 43%
SARS PLpro yeast: qHTS of Yeast-based Assay for SARS-CoV PLP | 330,000 compounds, 0.19% hits | Potency, µM (titrated, usually from 32.9 µM), hits mostly activators | S. cerevisiae expressing SARS-CoV PLpro, growth rescue; calls by dose curve; further: nearly all actives have a fitted effect of over 55% in size
Pf growth 48h: Primary qHTS for delayed death inhibitors of the malarial parasite plastid, 48 hour incubation; P. falciparum luciferase growth in erythrocytes, 48 h; Potency, µM (highest dose often 28.7 µM), actives largely listed as inhibitors; 310,000 compounds, 5.9% hits; AID 504832, 2011
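Firefly luciferase activity from engineered P. falciparum reports growth; inhibitors lower the luminescent signal. Cultures contained 2% hematocrit erythrocytes at 0.1% final parasitemia.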
Cycloheximide cs: Cycloheximide Counterscreen for Small Molecule Inhibitors of Shiga Toxin; max response, %; cell reporter, cycloheximide protein synthesis inhibition counterscreen; 300,000 compounds, 12% hits; in the data active means max response mostly above about 13%, no sharp cut-off; inactive means mostly below about 14%; further: read at 38.3 µM for the half of the compounds with a filed dose
AMA1-RON2 inh: qHTS for Inhibitors of AMA1-RON; Towards Development of Antimalarial Drug Lead: Primary Screen | AID 720542, 2013 | 360,000 compounds, 0.2% hits | Plasmodium falciparum AMA1 (3D7) - RON2 peptide interaction | AlphaScreen AMA1-biotinylated RON2 peptide binding | Potency, µM (titrated, usually from 58.2 µM), hits mostly inhibitors; further: nearly all actives have a fitted effect of over 45% in size
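AMA1 (3D7) with his tag at 25 nM final met compounds first, then biotinylated RON2 peptide at 25 nM; detection used donor plus acceptor beads, 10 µg/mL apiece, read by AlphaScreen after 30 min at room temperature.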
Large screens that a line does not name were inactive. Unless noted, the call rests on the fitted dose curve; in most records, active means well fitted curve in the direction sought with a large enough effect; inconclusive means small, poorly fitted or top-dose-only effect, or another doubt; inactive means no such curve, though single readings can be large; an effect the other way counts as inactive or inconclusive.

CCOc1ccc2nc(NC(=O)C3CCCO3)sc2c1 (stereo not drawn)	none
Oc1ccc(Oc2ccc(Oc3ccc(O)cc3)cc2)cc1	Cycloheximide cs 17.5 (no result: Shiga toxin inh)
Cc1ccc(NC(=S)/N=C(\N)Nc2nc(C)c3cc(C)c(C)cc3n2)cc1C	Pf growth 96h 10.4µM, Pf growth 48h inconclusive
O=C(Nc1ccc(C2=NCCN2)cc1)c1ccc(Cl)c(C(=O)Nc2ccc(C3=NCCN3)cc2)c1	Pf growth 96h 0.21µM, Pf growth 48h 2.3µM (no result: AMA1-RON2 inh)
O=C(c1cc(-c2ccccc2O)on1)N1CCOCC1	Shiga toxin inh 80, Cycloheximide cs 31
COc1ccccc1NC(=O)N1CCCC1	Pf growth 96h inconclusive
O=C(c1cccc(F)c1)N(Cc1nc2ccccc2c(=O)[nH]1)C1CCCC1	Pf growth 96h inconclusive, Pf growth 48h 6.6µM
COc1ccc(OC)c(CN2CCN(Cc3cc(OC)c(OC)c(OC)c3)CC2)c1	Pf growth 96h 13.1µM, AMA1-RON2 inh inconclusive (no result: Shiga toxin inh, SARS PLpro yeast)
CN(C)S(=O)(=O)c1ccc(C(=O)Nc2ccc3ncccc3c2)cc1	Pf growth 96h inconclusive, Shiga toxin inh 41.2, Cycloheximide cs 32.4
O=C(Nc1ccc(N2CCOCC2)cc1N1CCOCC1)c1ncoc1-c1cccc(F)c1	Pf growth 48h 12µM
Nc1c(C(=O)NCCN2CCOCC2)c2nc3ccccc3nc2n1-c1ccc2c(c1)OCO2	Pf growth 96h 2.9µM, Pf growth 48h inconclusive
O=C(CSc1nc(-c2ccccc2Cl)ns1)NCc1ccco1	none
COc1cc(/C=C2/C(=N)N3C(=NC2=O)SN=C3S(C)(=O)=O)ccc1OS(=O)(=O)c1ccccc1	Pf growth 96h inconclusive, Shiga toxin inh 44.5 (no result: AMA1-RON2 inh)
COC(=O)c1csc2c(C(F)(F)F)cc(N3CCN(C(=O)Nc4ccccc4)CC3)nc12	none
CC(=O)Nc1ccc(S(=O)(=O)NCC(=O)OCC(=O)NCCc2ccccc2)cc1	none (no result: Pf growth 96h, Shiga toxin inh, SARS PLpro yeast, Pf growth 48h, Cycloheximide cs)
O=C1/C(=C/c2ccc(N3CCOCC3)o2)SC(=Nc2ccccc2)N1CCc1c[nH]c2ccccc12	Pf growth 96h 1.7µM, Pf growth 48h 9.3µM
CCN(CC)c1cccc(OCC(=O)N(C)CCC#N)c1	Pf growth 48h 10.4µM
O=C(NCc1nc2ccccc2[nH]1)C1=C[C@H](c2ccccc2)C[C@H](OCCCCO)O1	Pf growth 96h inconclusive, Pf growth 48h inconclusive
NNc1nc(-c2ccccc2)nc(-c2ccccc2)c1Br	none (no result: Pf growth 96h, Shiga toxin inh, SARS PLpro yeast, Pf growth 48h, Cycloheximide cs)
Cc1ccc(-c2cc(C(=O)OCn3nnc4ccccc4c3=O)c3ccccc3n2)cc1	none
ClC(Cl)c1nnc(-c2ccccc2)c(-c2c[nH]c3ccccc23)n1	Pf growth 96h 9.3µM, Shiga toxin inh active, Pf growth 48h inconclusive
COc1ccc2c(=O)c(-c3ccc(OC)c(OC)c3)coc2c1	Shiga toxin inh 54, Cycloheximide cs 25
N=C(N)SCCc1cnc[nH]1	none (no result: Shiga toxin inh, SARS PLpro yeast, Cycloheximide cs)
Cc1ccc(C)c(OCc2cc(C(=O)N3CCc4sccc4C3)no2)c1	none
Cc1cc(CN2CCCCC2C(=O)Nc2ccc(Oc3cccnc3)cc2)oc1C (stereo not drawn)	Pf growth 96h inconclusive, Shiga toxin inh 43, Pf growth 48h inconclusive, Cycloheximide cs 21 (no result: SARS PLpro yeast)
O=C(Nc1ccc(N2CCN(C(=O)c3ccco3)CC2)cc1)c1ccccc1	Pf growth 48h inconclusive, Cycloheximide cs 12
COc1ccc(S(=O)(=O)N2CCCCC2)cc1NC(=O)[C@@H]1CCCN1C(=O)c1cccs1	Pf growth 96h inconclusive, Pf growth 48h inconclusive (no result: Shiga toxin inh, Cycloheximide cs)
O=C(CN1C(=O)C2CC=CCC2C1=O)Nc1nc2ccccc2[nH]1 (stereo not drawn)	Pf growth 96h 19µM
Cc1ccc(C(CCNC(C)c2cccs2)c2ccco2)cc1 (stereo not drawn)	Pf growth 96h inconclusive, Pf growth 48h 10.4µM
COc1ccc(C/C(C)=N\NC(=O)c2c[nH]c3ccccc23)cc1OC	Shiga toxin inh 71.2, Cycloheximide cs 28.8
CCc1ccc(C2CC(c3ccccc3C)n3nc(N)nc3N2)cc1 (stereo not drawn)	Pf growth 96h 14.7µM
Oc1oc(-c2ccc(Br)cc2)nc1C=Nc1ccc(Br)cn1	none
CSc1nc(COC(=O)NC(C)C)c(COC(=O)NC(C)C)n1Cc1ccccc1	none (no result: Pf growth 96h, Shiga toxin inh, SARS PLpro yeast, Pf growth 48h, Cycloheximide cs)
CC(C)c1ccc(NC2CCCN(C(=O)CCN3Cc4ccccc4C3=O)C2)cc1 (stereo not drawn)	Pf growth 96h 1.9µM
O=C(NNC(=O)c1ccccc1OCc1ccccc1)c1ccccc1O	Pf growth 96h inconclusive, SARS PLpro yeast inconclusive, Pf growth 48h inconclusive
COc1ccc2nc3ccccc3nc2c1N	Shiga toxin inh 158.9, Cycloheximide cs 48.9, AMA1-RON2 inh inconclusive
CCC1(C)Cc2nc3[nH]c(=S)n(-c4ccccc4C)c(=O)c3cc2CO1 (stereo not drawn)	none
Cc1cc(NC(=O)CCl)no1	Pf growth 48h 2.9µM
Cc1occc1C(=O)NC1CCCCCCC1	Shiga toxin inh 60, Cycloheximide cs 40
CCN(CC)S(=O)(=O)c1ccc(N2CCOCC2)c(NC(=O)CC(C)(C)C)c1	Pf growth 96h inconclusive, Pf growth 48h inconclusive
C[C@H](NC(=O)c1ccco1)C(=O)NNC(=O)COc1cccc(C(F)(F)F)c1	none (no result: Pf growth 96h, Shiga toxin inh, Pf growth 48h, Cycloheximide cs)
CCC(=NCc1ccc(Cl)c(Cl)c1)c1nc(-c2ccco2)oc1O	Pf growth 96h 12µM, Shiga toxin inh 48, Pf growth 48h inconclusive, AMA1-RON2 inh inconclusive
Cn1cnc2cc(NCc3cccs3)ccc21	Pf growth 96h 10µM, Shiga toxin inh 65, Cycloheximide cs 24
O=C(CSc1nnc(COc2ccc(Cl)cc2)o1)N1CCOCC1	Pf growth 96h inconclusive
O=C(c1ccc(F)cc1)C1CCN(C(=S)Nc2ccc(F)cc2)CC1	Pf growth 96h inconclusive
CN(C(=O)Nc1ccccc1)C1CCCCC1	none
O=C(Nc1ccc(F)cc1)Nc1nnc(-c2ccco2)s1	Shiga toxin inh 112, Cycloheximide cs 53
O=C(Nc1cccc(C(F)(F)F)c1)c1ccc(-c2ccc(F)c(F)c2)c2ccoc12	none (no result: Pf growth 96h, Shiga toxin inh, SARS PLpro yeast, Pf growth 48h, Cycloheximide cs)
CC(=O)Nc1ccc(N=Cc2nc(-c3ccc(C)cc3)oc2O)cc1	Pf growth 96h inconclusive

From PubChem
